The values below come from PubChem BioAssay (NCI).

The panel holds about 83,000 compounds, 20% with a hit somewhere; the sample as a whole holds those more often.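 Treatment: one concentration, 48 hours, 96-well format. Scoring: percent growth, with anything below 10 considered active.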 The source made the active and inactive calls.

The test system of one test is SK-MEL-2 melanoma. In words: NCI-60 one-dose screen, 48 h (100 = growth as untreated, 0 = no growth, -100 = all killed). The conditions noted are these: 10 µM unless noted.
Consider `CCNC(=O)CCCCC(=O)c1c(C)[nH]c(/C=C2\N=C(c3ccc[nH]3)C=C2OC)c1C`, for which the growth was 40.8% (inactive).
In the case of `CC(=O)OCC1OC(OCC2OC(OC(C)=O)C(OC(C)=O)C(OC(C)=O)C2OC(C)=O)C(OC(C)=O)C(OC(C)=O)C1OC(C)=O` (stereo unspecified), the growth was 107% (inactive).
Turning to `Clc1ccc([I+]c2ccc(Cl)cc2Cl)c(Cl)c1`, the growth is 77.4% (inactive).
Consider `CCC(=O)Oc1cc(/C=C/C(=O)O[C@H]2C[C@H]3CN4CCc5c([nH]c6cc(OC)ccc56)[C@@H]4C[C@@H]3[C@@H](C(=O)OC)[C@@H]2OC)ccc1OC`, for which the growth was 101% (inactive).
Still for that read-out and setting: with `COC1=CC(c2ccc[nH]2)=N/C1=C\c1[nH]c(C)c(C(=O)CCCCC(=O)NCc2ccccc2)c1C` the figure was 97.1% (inactive).
For `COc1ccc(-c2nnc(COc3ccc(NS(=O)(=O)c4ccc(OC)cc4)cc3F)o2)cc1`, the growth was 68.2% (inactive).
The same measure, in the same setting: the figure for `CN1CCN(c2ccc3cc(-c4nc5ccccc5[nH]4)c(=O)oc3c2)CC1` is 105% (inactive); for `CCC1=C[C@@H]2CN(C1)Cc1c([nH]c3ccccc13)[C@@](C(=O)OC)(c1cc3c(cc1OC)N(C=O)[C@H]1[C@@](O)(C(=O)OC)[C@H](OC(C)=O)[C@]4(CC)[C@@H]5C[C@@H]5CN5CC[C@]31[C@@H]54)C2` it is 18% (inactive).
Regarding `O=S(=O)(c1ccccc1)n1ccc(-c2ccc3c(c2)CCO3)n1`, the growth is 86.5% (inactive).
The same measure, in the same setting: the figure for `COC1=CC(c2ccc[nH]2)=N/C1=C\c1[nH]c(C)c(CCCn2cc(CCCCCCCCC[C@@H]3Cc4cc(O)ccc4C4CC[C@]5(C)[C@@H](O)CC[C@H]5C43)nn2)c1C` (stereo partly specified) is 69.7% (inactive); for `CCn1cc(C(=O)O)c(=O)c2cc(F)c(N3CCN(S(=O)(=O)c4ccc(OC)c(OC)c4)CC3)cc21` it is 91.8% (inactive).
Consider `COc1cc2nc(SCc3cc(OC)c(OC)c(OC)c3)n(Cc3ccccc3)c(=O)c2cc1OC`, for which the growth is -9.82% (active).
Take `O=[N+]([O-])c1cc(S(=O)(=O)OCC2CO2)ccc1Cl` (stereo unspecified): the growth is 88.4% (inactive).
The same measure, in the same setting: the figure for `Nc1c(C(=O)Nc2ccccc2)sc2nc3c(cc12)CCC3` is 86% (inactive); for `COc1ccc([N+](=O)[O-])c(/C=C/C(=O)c2ccccn2)c1` it is 114% (inactive); for `CC(C(=O)n1cc(-c2ccccc2)c(-c2ccccc2)c1)c1ccccc1` (stereo unspecified) it is 104% (inactive).
As to `CCNCc1ccncc1`, the growth was 106% (inactive).
Regarding `NCCSC(c1ccccc1)(c1ccccc1)c1ccccc1`, the growth is 25.6% (inactive).
Consider `O=C(O)c1ccc(-n2c(=O)c3ccccc3c3ccccc3c2=O)cc1`, for which the growth is 93% (inactive).
For the molecule `COc1cc(/C=C2\C=C(c3ccc(F)cc3)N(Cc3ccccc3)C2=O)cc(OC)c1OC`, the growth was 93.1% (inactive).
Turning to `COc1ccc(/C=C2\C(=O)N(C(=O)c3csc(NC(C)=O)n3)N=C2C)cc1`, the growth is 94.8% (inactive).
Still for that read-out and setting: the figure for `COc1cccc(NC(=O)Cn2cc3c(=O)oc4ccccc4c3n2)c1` is 101% (inactive); for `CNC(C)=O` it is 104% (inactive).
For the molecule `C=C1C(=O)O[C@H]2[C@H](O)[C@@H](C)CCC/C(C)=C/CC[C@@]3(C)O[C@@H]3C[C@@H]12`, the growth is 90.4% (inactive).
For the molecule `CC(=O)Nc1ccc(S(=O)(=O)NC(CCC(=O)Nc2ccc(Cl)cc2)C(=O)O)cc1` (stereo unspecified), the growth is 107% (inactive).
As to `Cn1c(C(N)=O)cc2c1-c1nc(NC3CCCCC3)ncc1CCC2`, the growth was 105% (inactive).
The same measure, in the same setting: the figure for `Cc1nc2sccn2c1-c1csc(Nc2ccccc2Cl)n1` is 33.9% (inactive).
As for `Cc1ccc(Cn2c(-c3cccs3)nc3ccccc32)cc1`, the growth was 101% (inactive).
With `COC1=CC(c2ccc[nH]2)=N/C1=C\c1[nH]c(C)c(C(=O)CCCCC(=O)Nc2ccccc2)c1C`, the growth was 90.7% (inactive).
Consider `COc1ccc(-c2cn[nH]c2-c2cc(OC)c3c(c2)OCCO3)cc1`, for which the growth is 9.5% (active).
`COc1ccc(/C=C/c2nc(N3CCOCC3)c3cc(F)c(F)cc3n2)cc1OC`: the growth was 43.3% (inactive).
Take `O=c1oc2cc(OS(=O)(=O)c3ccc(F)cc3)ccc2c2c1CCCCC2`: the growth is 72% (inactive).
Regarding `CCn1cc(C(=O)O)c(=O)c2cc(F)c(N3CCN(S(=O)(=O)c4ccc(Cl)cc4Cl)CC3)cc21`, the growth is -18.1% (active).
For `O=C(CN1CCN(c2cc3c(cc2F)c(=O)c(C(=O)O)cn3C2CC2)CC1)Nc1ccc(C(=O)/C=C/c2ccccc2)cc1`, the growth is 53.7% (inactive).
Take `O=C(CC(O)c1ccncc1)c1ccccc1` (stereo unspecified): the growth was 57.1% (inactive).
Consider `CCn1cc(C(=O)O)c(=O)c2cc(F)c(N3CCN(S(=O)(=O)c4cccc5ccccc45)CC3)cc21`, for which the growth was 8.82% (active).
Take `CCN(CC)CCCC(C)N=c1cc(Nc2cc(=NC(C)CCCN(CC)CC)c3cc(OC)ccc3o2)oc2ccc(OC)cc12` (stereo unspecified): the growth is -83.9% (active).
As to `NC(=S)NN=C1CCCCC1`, the growth was 107% (inactive).

In a further test the test system is SN12C renal. The test is described as above. The conditions noted are these: 10 µM unless noted.
Take `CCNC(=O)CCCCC(=O)c1c(C)[nH]c(/C=C2\N=C(c3ccc[nH]3)C=C2OC)c1C`: the growth was 23.3% (inactive).
As to `CC(=O)OCC1OC(OCC2OC(OC(C)=O)C(OC(C)=O)C(OC(C)=O)C2OC(C)=O)C(OC(C)=O)C(OC(C)=O)C1OC(C)=O` (stereo unspecified), the growth is 95.1% (inactive).
The same measure, in the same setting: with `Clc1ccc([I+]c2ccc(Cl)cc2Cl)c(Cl)c1` the figure was 33.3% (inactive); with `CCC(=O)Oc1cc(/C=C/C(=O)O[C@H]2C[C@H]3CN4CCc5c([nH]c6cc(OC)ccc56)[C@@H]4C[C@@H]3[C@@H](C(=O)OC)[C@@H]2OC)ccc1OC`, 55.9% (inactive); with `COC1=CC(c2ccc[nH]2)=N/C1=C\c1[nH]c(C)c(C(=O)CCCCC(=O)NCc2ccccc2)c1C`, 44.9% (inactive).
For `COc1ccc(-c2nnc(COc3ccc(NS(=O)(=O)c4ccc(OC)cc4)cc3F)o2)cc1`, the growth was 89.8% (inactive).
As for `CN1CCN(c2ccc3cc(-c4nc5ccccc5[nH]4)c(=O)oc3c2)CC1`, the growth was 93.7% (inactive).
With `CCC1=C[C@@H]2CN(C1)Cc1c([nH]c3ccccc13)[C@@](C(=O)OC)(c1cc3c(cc1OC)N(C=O)[C@H]1[C@@](O)(C(=O)OC)[C@H](OC(C)=O)[C@]4(CC)[C@@H]5C[C@@H]5CN5CC[C@]31[C@@H]54)C2`, the growth was 21.9% (inactive).
On to `O=S(=O)(c1ccccc1)n1ccc(-c2ccc3c(c2)CCO3)n1`, for which the growth is 67.9% (inactive).
On to `COC1=CC(c2ccc[nH]2)=N/C1=C\c1[nH]c(C)c(CCCn2cc(CCCCCCCCC[C@@H]3Cc4cc(O)ccc4C4CC[C@]5(C)[C@@H](O)CC[C@H]5C43)nn2)c1C` (stereo partly specified), for which the growth was 62.4% (inactive).
On the same count and under the same terms, with `CCn1cc(C(=O)O)c(=O)c2cc(F)c(N3CCN(S(=O)(=O)c4ccc(OC)c(OC)c4)CC3)cc21` the figure was 101% (inactive).
On to `COc1cc2nc(SCc3cc(OC)c(OC)c(OC)c3)n(Cc3ccccc3)c(=O)c2cc1OC`, for which the growth was 41.2% (inactive).
For the molecule `O=[N+]([O-])c1cc(S(=O)(=O)OCC2CO2)ccc1Cl` (stereo unspecified), the growth was 103% (inactive).
The same measure, in the same setting: with `Nc1c(C(=O)Nc2ccccc2)sc2nc3c(cc12)CCC3` the figure was 85% (inactive).
For `COc1ccc([N+](=O)[O-])c(/C=C/C(=O)c2ccccn2)c1`, the growth was 81.2% (inactive).
As for `CC(C(=O)n1cc(-c2ccccc2)c(-c2ccccc2)c1)c1ccccc1` (stereo unspecified), the growth was 108% (inactive).
On to `CCNCc1ccncc1`, for which the growth was 108% (inactive).
Regarding `NCCSC(c1ccccc1)(c1ccccc1)c1ccccc1`, the growth is 23.7% (inactive).
`O=C(O)c1ccc(-n2c(=O)c3ccccc3c3ccccc3c2=O)cc1`: the growth is 107% (inactive).
Still for that read-out and setting: with `COc1cc(/C=C2\C=C(c3ccc(F)cc3)N(Cc3ccccc3)C2=O)cc(OC)c1OC` the figure was 65.7% (inactive).
Consider `COc1ccc(/C=C2\C(=O)N(C(=O)c3csc(NC(C)=O)n3)N=C2C)cc1`, for which the growth is 106% (inactive).
The same measure, in the same setting: the figure for `COc1cccc(NC(=O)Cn2cc3c(=O)oc4ccccc4c3n2)c1` is 103% (inactive); for `CNC(C)=O` it is 100% (inactive); for `C=C1C(=O)O[C@H]2[C@H](O)[C@@H](C)CCC/C(C)=C/CC[C@@]3(C)O[C@@H]3C[C@@H]12` it is 91.2% (inactive).
With `CC(=O)Nc1ccc(S(=O)(=O)NC(CCC(=O)Nc2ccc(Cl)cc2)C(=O)O)cc1` (stereo unspecified), the growth is 102% (inactive).
Consider `Cn1c(C(N)=O)cc2c1-c1nc(NC3CCCCC3)ncc1CCC2`, for which the growth was 90.9% (inactive).
As for `Cc1nc2sccn2c1-c1csc(Nc2ccccc2Cl)n1`, the growth is 57.1% (inactive).
Turning to `Cc1ccc(Cn2c(-c3cccs3)nc3ccccc32)cc1`, the growth was 98.6% (inactive).
Regarding `COC1=CC(c2ccc[nH]2)=N/C1=C\c1[nH]c(C)c(C(=O)CCCCC(=O)Nc2ccccc2)c1C`, the growth was 73.5% (inactive).
As for `COc1ccc(-c2cn[nH]c2-c2cc(OC)c3c(c2)OCCO3)cc1`, the growth was 29.6% (inactive).
As for `COc1ccc(/C=C/c2nc(N3CCOCC3)c3cc(F)c(F)cc3n2)cc1OC`, the growth was 33.4% (inactive).
On to `O=c1oc2cc(OS(=O)(=O)c3ccc(F)cc3)ccc2c2c1CCCCC2`, for which the growth was 70.1% (inactive).
In the case of `CCn1cc(C(=O)O)c(=O)c2cc(F)c(N3CCN(S(=O)(=O)c4ccc(Cl)cc4Cl)CC3)cc21`, the growth is 10.3% (inactive).
`O=C(CN1CCN(c2cc3c(cc2F)c(=O)c(C(=O)O)cn3C2CC2)CC1)Nc1ccc(C(=O)/C=C/c2ccccc2)cc1`: the growth is 11.3% (inactive).
With `O=C(CC(O)c1ccncc1)c1ccccc1` (stereo unspecified), the growth is -22.2% (active).
As for `CCn1cc(C(=O)O)c(=O)c2cc(F)c(N3CCN(S(=O)(=O)c4cccc5ccccc45)CC3)cc21`, the growth is 11.9% (inactive).
Take `CCN(CC)CCCC(C)N=c1cc(Nc2cc(=NC(C)CCCN(CC)CC)c3cc(OC)ccc3o2)oc2ccc(OC)cc12` (stereo unspecified): the growth is -9.47% (active).
Regarding `NC(=S)NN=C1CCCCC1`, the growth was 85.2% (inactive).
